# Experimental data as given in publication PMC4336329 (PLoS ONE, 2015).
# Screen size: about 310,000 compounds; about 14,000 (4.5%) showed an effect of 50% or more. Effects have a minus sign here. This is one part of a sample in which strong results are shown more often than they occur.
# Biological target: human ether-à-go-go-related gene (hERG) potassium channel (human, UniProt Q12809)
# Test: primary screen, population patch clamp on CHO cells stably expressing hERG; higher = less effect of the substance
# 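Further: peak tail current of the secondary pulse compared with the same well before compound.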
# Sequence of human ether-à-go-go-related gene (hERG) potassium channel (Q12809 whole entry, looked up): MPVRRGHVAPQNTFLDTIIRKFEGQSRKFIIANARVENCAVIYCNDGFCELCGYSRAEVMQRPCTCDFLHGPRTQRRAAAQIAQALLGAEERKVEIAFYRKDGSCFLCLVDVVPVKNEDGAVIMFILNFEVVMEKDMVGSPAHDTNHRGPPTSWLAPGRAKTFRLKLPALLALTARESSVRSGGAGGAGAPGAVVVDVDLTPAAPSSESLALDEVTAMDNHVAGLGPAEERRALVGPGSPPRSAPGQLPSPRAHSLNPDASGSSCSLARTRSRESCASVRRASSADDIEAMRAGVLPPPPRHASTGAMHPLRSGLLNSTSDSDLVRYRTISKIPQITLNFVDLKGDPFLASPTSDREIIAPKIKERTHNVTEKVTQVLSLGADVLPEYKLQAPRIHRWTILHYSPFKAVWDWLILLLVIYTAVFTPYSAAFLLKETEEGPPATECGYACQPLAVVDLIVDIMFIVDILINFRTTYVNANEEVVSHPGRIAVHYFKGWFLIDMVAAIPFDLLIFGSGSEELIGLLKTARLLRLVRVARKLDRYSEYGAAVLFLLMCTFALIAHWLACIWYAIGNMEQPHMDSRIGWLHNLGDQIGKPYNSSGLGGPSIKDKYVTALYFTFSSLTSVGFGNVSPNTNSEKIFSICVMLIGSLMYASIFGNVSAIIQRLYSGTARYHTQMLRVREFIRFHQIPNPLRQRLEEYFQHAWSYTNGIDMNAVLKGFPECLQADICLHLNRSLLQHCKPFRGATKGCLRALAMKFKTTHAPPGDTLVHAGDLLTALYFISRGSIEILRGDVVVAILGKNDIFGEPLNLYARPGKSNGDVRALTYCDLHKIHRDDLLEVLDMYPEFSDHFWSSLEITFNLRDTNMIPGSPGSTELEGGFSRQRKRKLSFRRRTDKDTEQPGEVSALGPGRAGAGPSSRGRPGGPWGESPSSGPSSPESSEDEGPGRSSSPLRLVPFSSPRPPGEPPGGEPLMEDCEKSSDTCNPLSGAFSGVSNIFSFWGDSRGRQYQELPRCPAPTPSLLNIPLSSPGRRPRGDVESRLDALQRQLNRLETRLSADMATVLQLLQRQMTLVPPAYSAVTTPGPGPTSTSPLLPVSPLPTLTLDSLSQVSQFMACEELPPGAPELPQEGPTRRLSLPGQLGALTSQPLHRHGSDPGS
row,SMILES,"hERG current change (%, negative = inhibition) at 10uM [%]"
1,CSc1nnc(-c2ccccc2)n1C,5.22
2,Cc1ccccc1-c1cnn(-c2cccc([N+](=O)[O-])c2)c1N,-56.7
3,CCC(=O)N(CCc1ccccc1C)Cc1cc2cc3c(cc2[nH]c1=O)OCO3,-3.05
4,O=C(CCSc1ccc(Cl)cc1)N1CCN(c2ccc(O)cc2)CC1,-23.8
5,O=C(CCc1nnc2n(Cc3ccc(F)cc3)c(=O)c3ccccc3n12)NCCN1CCOCC1,-20.3
6,COc1ccc(S(=O)(=O)N(C)C)cc1NC(=O)COC(=O)CC1CCCC1,-72.8
7,COc1cc(NC(=O)C2CCCO2)c(OC)cc1NC(=O)c1ccccc1 (centres unmarked),8.17
8,O=C(NCCCn1ccnc1)/C(=C/c1ccc(Cl)cc1)NC(=O)c1ccccc1,-74.7
9,Cn1c(CCNC(=O)c2ccco2)nc2cc(NC(=O)c3ccco3)ccc21,-14.4
10,O=C(c1ccccc1F)N1CCN(c2ccc([N+](=O)[O-])cc2-n2cccc2)CC1,-23.1
11,CCOc1cccc2sc(N(CCN(C)C)C(=O)CCS(=O)(=O)c3ccccc3)nc12.Cl,-23.5
12,CCOC(=O)C1CCN(C2=NC(=O)/C(=C/c3ccc(OC)c(OC)c3)S2)CC1,-17.8
13,O=C(c1ccccc1F)N1CCC(N2CCCCCC2)CC1,-10.3
14,CN(CC(=O)Nc1ccc(Cl)cc1)C1CCCCC1,-10
15,COc1c(Cl)cc(C(=O)NN)cc1Cl,0.95
16,O=C(CSc1nc(-c2ccc(Cl)cc2)[nH]c(=O)n1)Nc1cccc(Cl)c1,22.3
17,CCn1c(NCc2ccc3c(c2)OCO3)nc2ccccc21,-38.5
18,O=c1c2ccccc2nc2n1CC/C2=C\N1CCN(c2ccc([N+](=O)[O-])cc2)CC1,-78.1
19,CCOC(=O)C1CCCN(Cc2ccc(O)c(OC)c2)C1 (centres unmarked),-6.59
20,Clc1ccc(OCCn2c(-c3ccco3)nc3ccccc32)cc1,-26.7

row,SMILES,"hERG current change (%, negative = inhibition) at 10uM [%]"
1,CCOc1ccc(N(CC(=O)Nc2ccc(OC)cc2)S(=O)(=O)c2c(C)[nH]c(=O)[nH]c2=O)cc1,1.99
2,CC(C)OCCCNc1ncnc2c1nc1n2CCCC1,-72.6
3,O=C(/C=C/c1ccc(F)cc1)N1CCCc2ccccc21,-62.7
4,O=C(Nc1ccc2c(c1)CCC2)Nc1ccc(F)cc1F,15.5
5,O=C1CC2(CCN(C(=O)C3CC(=O)N(c4ccccc4)C3)CC2)Oc2ccccc21 (centres unmarked),-77.4
6,O=C1C(O)CC2c3ccccc3CC3(CCCC3)N12 (centres unmarked),6.83
7,CCOC(=O)c1ccc(-n2ccnc2)c(NC(=O)c2ccc(Cl)cc2)c1,-66.2
8,c1ccc2c(c1)CCCN2Cc1nnnn1C1CCCC1,-3.84
9,CC1(C)CC(CNCCC(c2ccc(F)cc2)c2ccco2)CCO1 (centres unmarked),-62.5
10,CCCc1[nH]nc2c1C(c1ccc(O)c(OC)c1)C(C#N)=C(N)O2 (centres unmarked),-31.9
11,CCCn1c(=N)n(CC(=O)c2cccs2)c2ccccc21,-22
12,CCCN(Cc1nnc(-c2ccccc2Cl)o1)C(=O)c1cc([N+](=O)[O-])cc([N+](=O)[O-])c1,-55.1
13,Cc1ccc(CC(=O)NCCC(=O)O)cc1,16.9
14,COc1ccccc1NC(=O)c1cc(S(=O)(=O)N2CCC3(CC2)OCCO3)ccc1F,-4.73
15,CCCCN(C(=O)NC(=O)Nc1cc(C)ccc1C)S(C)(=O)=O,17.9
16,COc1cc(C(=O)NCC2(N(C)C)CCCCC2)ccc1OCc1ccccc1,-59.7
17,COC(=O)[C@@]12CCCN1[C@H](c1ccc(-c3ccccc3)cc1)[C@@H]1C(=O)N(C)C(=O)[C@@H]12.O=C(O)C(F)(F)F,-6.67
18,Cl.c1cncc(CNc2ncnc3sc4c(c23)CCC4)c1,-56.2
19,Cc1ccsc1CN(C)C(=O)c1cc(S(=O)(=O)N2CCOCC2)ccc1N1CCCC1,-40.5
20,CN(CC(=O)Nc1ccc(F)c(F)c1F)C(=O)C1CCC1,9.13

row,SMILES,"hERG current change (%, negative = inhibition) at 10uM [%]"
1,COc1ccc(Cc2noc(CN3CCNC(=O)CC3)n2)cc1OC,6.36
2,CCN(CC)c1ccc(C(=O)OCC(=O)Nc2ccc3[nH]c(=O)[nH]c3c2)cc1,5.58
3,CCNc1nc2nc3ccc(C)cn3c(=O)c2cc1C(=O)NCC1CCCO1 (centres unmarked),-70.6
4,Clc1ccc(-c2cnc3n2CCC3)cc1,-23.1
5,CC(Oc1ccccc1)C(=O)N=C1SC2CS(=O)(=O)CC2N1Cc1ccc(F)cc1 (centres unmarked),-24.6
6,Cc1nnc2c(NC(C)C)nc3ccccc3n12,-26.8
7,Cc1ccc(-c2nc(CSCC(=O)NCCCN3CCOCC3)c(C)o2)cc1,14.1
8,O=C(Nc1cccn(Cc2ccc(F)cc2)c1=O)NC1CCCCC1,-36.2
9,Cc1ccc(/C=N/Nc2ccc(Cl)c(C(=O)O)c2)s1,10
10,CCn1cc(CN2CCC(n3nccc3NC(=O)c3ccc(OC)cc3)CC2)cn1,-4.16
11,COc1ccc(Cl)cc1NC(=S)NCc1ccccn1,9
12,COc1ccc(OCCCNCCc2ccccc2)cc1.O=C(O)C(=O)O,-57
13,Cc1ccc(C)c(Cn2nnc3c(=O)[nH]c(C(=O)Nc4ccc(F)cc4)nc32)c1,28.5
14,COC(CNC(=O)c1ccc(CS(=O)(=O)c2c(Cl)cccc2Cl)o1)OC,21.2
15,CCOC(=O)c1c(-c2ccccc2)nc2ccc(Cl)cn12,30
16,Cc1nc2ccc(S(=O)(=O)NCC(=O)NCCc3ccc(Cl)cc3)cc2s1,28.3
17,Cc1ccc(-c2nnc(SCC(N)=O)nc2-c2ccc(C)cc2)cc1,-24.2
18,C/C(=N\Nc1ccc2nncn2n1)c1ccc(Br)s1,6.83
19,CN1CCN(C(=O)c2cc3ccccc3oc2=O)CC1,6.08
